Results: the supplement of paper PMC6555819

Experiments:
Assay in all cases: PBM binding z-score (relative to random genomic background probes); higher = stronger binding; sequences stand for … in GC…GCGATTGACAGCGTAGAATGAAGG
[1] = tested on: FXR:RXRa (NR concentration 270 nM, RXRa partner concentration 90 nM)
Method in brief: (§1)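 Binding z-scores were set against random background probes. The data came from custom Agilent 4×180K protein-binding microarrays carrying double-stranded probes with 34-nt variable regions, incubated 1 h with ligand-free nuclear receptor dimers. Partner-specific antibodies detected binding, and scanned fluorescence was regression-normalized.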

[2] = tested on: LXRa:RXRa (NR concentration 270 nM, RXRa partner concentration 90 nM)
Method in brief: as §1

[3] = tested on: LXRa homodimer (NR concentration 270 nM)
Method in brief: as §1

[4] = tested on: LXRb:RXRa (NR concentration 270 nM, RXRa partner concentration 90 nM)
Method in brief: as §1

[5] = tested on: LXRb homodimer (NR concentration 270 nM)
Method in brief: as §1

[6] = tested on: PPARa:RXRa (NR concentration 270 nM, RXRa partner concentration 90 nM)
Method in brief: as §1

[7] = tested on: PPARg:RXRa (NR concentration 180 nM, RXRa partner concentration 90 nM)
Method in brief: as §1

[8] = tested on: PPARg:RXRa 270nM:90nM, anti-RXR (NR concentration 270 nM, RXRa partner concentration 90 nM)
Method in brief: as §1

[9] = tested on: PPARg:RXRa 30nM:10nM, anti-RXR (NR concentration 30 nM, RXRa partner concentration 10 nM)
Method in brief: as §1

[10] = tested on: PPARg:RXRa 90nM:30nM, anti-RXR (NR concentration 90 nM, RXRa partner concentration 30 nM)
Method in brief: as §1

[11] = tested on: PPARg:RXRa DBDmut IVT, anti-RXR (DBD mutation: RXRa K156A/R161A, NR concentration 270 nM, RXRa partner concentration 90 nM)
Method in brief: as §1

[12] = tested on: PPARg:RXRa IVT, anti-PPARg (NR concentration 270 nM, RXRa partner concentration 90 nM)
Method in brief: as §1

[13] = tested on: PPARg DBDmut:RXRa IVT, anti-PPARg (DBD mutation: PPARg1 K132A/R137A, NR concentration 270 nM, RXRa partner concentration 90 nM)
Method in brief: as §1

[14] = tested on: PPARg DBDmut IVT, anti-PPARg (DBD mutation: PPARg1 K132A/R137A, NR concentration 270 nM)
Method in brief: as §1

[15] = tested on: PPARg homodimer (NR concentration 180 nM)
Method in brief: as §1

[16] = tested on: PXR:RXRa (NR concentration 270 nM, RXRa partner concentration 90 nM)
Method in brief: as §1

[17] = tested on: PXR homodimer (NR concentration 270 nM)
Method in brief: as §1

[18] = tested on: RARa:RXR (NR concentration 270 nM, RXRa partner concentration 90 nM)
Method in brief: as §1

[19] = tested on: RARa homodimer (NR concentration 270 nM)
Method in brief: as §1

[20] = tested on: RARb:RXRa (NR concentration 270 nM, RXRa partner concentration 90 nM)
Method in brief: as §1

| Sequence | PBM binding z-score [1] | PBM binding z-score [2] | PBM binding z-score [3] | PBM binding z-score [4] | PBM binding z-score [5] | PBM binding z-score [6] | PBM binding z-score [7] | PBM binding z-score [8] | PBM binding z-score [9] | PBM binding z-score [10] | PBM binding z-score [11] | PBM binding z-score [12] | PBM binding z-score [13] | PBM binding z-score [14] | PBM binding z-score [15] | PBM binding z-score [16] | PBM binding z-score [17] | PBM binding z-score [18] | PBM binding z-score [19] | PBM binding z-score [20] |
| --- | --- | --- | --- | --- | --- | --- | --- | --- | --- | --- | --- | --- | --- | --- | --- | --- | --- | --- | --- | --- |
| ACTAGCAGTCCAAGTTTGGGTCACTCAAACAAAG | 0.21 | 0.226 | -0.0309 | 0.795 | -0.524 | 1.13 | -0.105 | 0.22 | -0.155 | -0.0965 | -0.573 | 0.678 | -0.264 | -0.283 | -0.0489 | 0.921 | -0.137 | 1.4 | -0.47 | 1.24 |
| AGAATGAGGTTACCGAAGATCAGGGAAACGCTTG | 2.18 | 4.55 | -0.477 | 2.19 | -0.522 | 3.81 | 2.86 | 3.26 | 1.19 | 2.55 | 3.97 | 3.55 | 0.906 | 0.381 | 0.444 | 1.61 | -0.388 | 2.46 | -1.23 | 2.19 |
| TCTATTAGTTGATTAGGGAAACCGAAACAGCGGA | 0.843 | 0.826 | 0.343 | 0.602 | 0.852 | 0.623 | -0.0137 | 2.16 | 3.69 | 3.2 | 2.16 | 0.295 | 0.834 | 0.978 | 1.03 | 0.624 | 1.07 | 0.778 | 1.68 | 0.394 |
| CAACCTAGGTCAAGGTCAAAGTCGGTTTGTGCCA | 6.38 | 5.56 | 3.63 | 4.92 | 1.07 | 5.51 | 5.92 | 5.74 | 2.75 | 4.69 | 4.85 | 5.78 | -0.338 | 0.164 | 3.33 | 5.19 | 1.48 | 5.29 | 0.703 | 5.17 |
| TAAATGAGGTTAAAGATCAGGGAACGTGGCGTCG | 3.68 | 3.6 | 0.629 | 2.46 | 1.07 | 5.14 | 6.76 | 6.79 | 5.89 | 7.34 | 3.59 | 4.36 | 2.17 | 2.54 | 1.72 | 2.36 | 0.486 | 3.21 | 1.03 | 2.29 |
| TTACCAAGGTGATGGTCGTTGATCCCTCTGTAGA | 0.274 | 0.0639 | -0.222 | 0.219 | -0.598 | 0.442 | -0.08 | 0.334 | 0.217 | 0.0112 | 1.08 | 1.23 | -0.135 | 0.288 | 0.359 | -0.171 | -0.42 | 0.272 | 0.249 | 0.312 |
| CGAACTAGGTCATCCAGGACAGTGAGTACATTGA | 4.32 | 2.81 | 0.741 | 1.9 | 0.24 | 4.49 | 7.45 | 6.5 | 3.99 | 5.85 | 8.47 | 8.31 | 2.59 | 1.36 | 2.5 | 2.8 | 8.11 | 2.46 | 0.186 | 3.92 |
| TCGAGTAGGTTAGTCGGGGCATTCGGCCAACATA | -0.18 | -0.185 | -0.523 | 0.162 | -0.854 | 0.505 | -0.197 | 0.72 | 0.731 | 0.597 | 1.74 | 2.04 | -1.62 | -1.17 | 0.0341 | 0.113 | 0.177 | 0.065 | -0.901 | 0.58 |
| GTACCAAGGTGAATAGGTCGGTGATGAGTAGGCG | 0.606 | 0.247 | -0.139 | 0.125 | -0.619 | 1.64 | 1.24 | 1.29 | 0.291 | 0.711 | 1.48 | 2.82 | -0.0174 | 0.489 | 0.98 | 0.296 | 0.0352 | 1.02 | 0.441 | 1.86 |
| AATACAGGGTCACTAAGCCAGAGTAGGTACGAAT | 6.17 | 4.69 | 0.732 | 3.96 | 0.99 | 5.51 | 6.22 | 5.26 | 2.31 | 3.83 | 3.03 | 4.56 | 1.91 | 0.89 | 2.06 | 3.23 | 0.477 | 4.15 | 0.677 | 4.17 |
| CAAACTAGGTCAAGGTCAAAATCGGTTTGTGCCA | 6.5 | 5.02 | 3.14 | 4.66 | 1.58 | 6.16 | 9.66 | 7.73 | 6.38 | 7.81 | 8.64 | 9.04 | 2.23 | 3.4 | 2.8 | 4.7 | 1.74 | 4.78 | 1.1 | 5.1 |
| TCGAGTTGGTTAGGGGCATTCAGAATGGCGTCGA | 0.222 | 0.121 | -0.233 | 0.793 | -0.112 | 0.575 | -0.307 | 0.595 | 0.687 | 0.343 | 0.816 | -0.123 | -0.765 | -0.477 | 0.182 | 1.14 | 2.82 | 0.232 | 0.104 | 0.514 |
| TCATATAGGTTATACAGGTGAAAGTCGGCATCTA | 1.71 | 2.32 | 0.882 | 1.82 | 0.833 | 2.99 | 2.56 | 3.17 | 3.94 | 3.58 | 4.73 | 4.18 | 1.95 | 0.981 | 1.6 | 1.27 | 1.03 | 1.9 | 1.84 | 1.51 |
| CGTCCAAGGTCAATGCTTGGTCAGTGAAAGCATT | 6.4 | 4.57 | 0.472 | 3.42 | 0.327 | 4.9 | 3.44 | 4 | 0.746 | 2.46 | 2.65 | 3.19 | -0.682 | -0.881 | 3.32 | 3.86 | 0.527 | 4.45 | 0.0669 | 5.03 |
| CCTAGCAGGCCAATCTGGGTCTCTCAAGGCTTGA | -0.268 | -0.409 | -0.738 | -0.885 | -0.982 | 0.318 | -0.774 | -0.468 | -1.1 | -0.61 | 1.89 | 1.97 | -0.916 | -2.13 | -1.06 | -0.821 | -0.804 | -0.353 | -0.835 | 0.0483 |
| ATCGAAAGGTCGAGAGGTGAGTATACAGAAAGGC | 4.46 | 3.02 | -0.0292 | 2.63 | 0.274 | 4.33 | 3.42 | 3.44 | 1.69 | 2.47 | -0.201 | 1.82 | 0.777 | 0.861 | 2.03 | 2.69 | -0.031 | 3.73 | 0.105 | 3.88 |
| CCTACTGTGCCAAAAAGGTCATTGATGCCGATAA | 4.4 | 4.59 | 4.4 | 4.55 | 1.59 | 4.73 | 3.18 | 3.69 | 1.41 | 3 | 3.31 | 3.57 | 0.316 | 0.475 | 3.9 | 4.76 | 2.5 | 5.24 | 2.59 | 3.99 |
| CCGAGTAGGTTATGGGGCAATCAGGCAACGGTGA | 0.219 | 0.461 | 0.13 | 0.86 | -0.142 | 2.37 | 3.61 | 4.62 | 2.23 | 4.39 | 3.71 | 3.81 | -0.0155 | -0.785 | 0.948 | 0.118 | -0.0981 | 0.631 | 0.26 | 1.11 |
| TCTTGTAGATCAACAGGAGGTTAAGATAGATCGA | 0.606 | 1.82 | 0.251 | 0.87 | -0.281 | 1.34 | 0.413 | 1.07 | 2.4 | 1.53 | 1.53 | 1.03 | 0.933 | 1.02 | 0.31 | 0.729 | -0.114 | 1.05 | 0.362 | 0.506 |
